{"source": "PubChem BioAssay (NCATS)", "note": "Results filed as inconclusive are left out. A call without a number means that no potency is given here. More than one record can exist for a structure, and the calls need not agree. A number with no mark means an inactive call. Calls of active or inactive are those of the source. Calls come from the whole dose curve; as a rule, active = well fitted cell-killing curve with a large enough effect; inconclusive = small, poorly fitted or top-dose-only effect, or effect the other way; inactive = no such curve, though single readings can be large or run the other way. Potency is the fitted concentration of half-maximal effect.", "data": [{"experiment": "Viability qHTS for spleen associated tyrosine kinase inhibitor (SYKi) naive MV4-11 cells (AID 1963823); note: nearly all actives have a fitted effect of over 40% in size", "conditions": "MV4-11 AML viability, CellTiter-Glo luminescence, 72 h; series mostly up to 45 µM", "method_in_brief": "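Compounds were dispensed acoustically onto plates, MV4-11 cells (SYKi-naive) added at 500 per well, and plates incubated 72 hr at 37 C. CellTiter-Glo was added and luminescence measured after 10 min.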", "values": [{"compound": "O=C(NCCN1CCCC1)c1cc(-c2ccc(CN3CCOCC3)cc2)nc2ccc(F)cc12", "Potency": "inactive"}, {"compound": "OC[C@H]1O[C@@H](OC[C@H]2O[C@@H](OC/C=C/c3ccccc3)[C@H](O)[C@@H](O)[C@@H]2O)[C@@H](O)[C@@H]1O", "Potency": "inactive"}, {"compound": "COc1cc(C[C@@]2(O)CO[C@@H](c3ccc(O[C@@H]4O[C@H](CO)[C@@H](O)[C@H](O)[C@H]4O)c(OC)c3)[C@H]2CO)ccc1O", "Potency": "inactive"}, {"compound": "CCC(NC(=O)CC(NC(=O)C(CO)NC(=O)C(CC)NC(=O)c1ccc[nH]1)c1ccccc1)C(=O)O", "note": "(configuration not stated)", "Potency": "inactive"}, {"compound": "CC[C@H](Nc1ncnc2nc[nH]c12)c1nc2cccc(F)c2c(=O)n1-c1ccccc1", "viability (% of control)": "57.2% [at 9.25 µM]", "Potency": "0.332 µM (active)"}, {"compound": "COc1cc(C(C)=O)c(OC)c2c1OC(C)(C)C=C2", "Potency": "inactive"}, {"compound": "CC(=O)NC1C(OC(C)(C)C2CCC3(C)C=C(C4CCC5C4(C)CC(O)C4OC(C(C)(C)O)CCC45C)CCC3O2)OC(CO)C(O)C1O", "note": "(configuration not stated)", "Potency": "1.93 µM (active)"}, {"compound": "C=C[C@H](/C=C\\c1ccc(O)cc1)c1ccc(O)cc1", "Potency": "18.4 µM (active)"}, {"compound": "C=C1[C@@H](OC(C)=O)CC[C@@]2(C)[C@@H](OC(C)=O)[C@H](OC(C)=O)C3=C(C)C[C@H](OC(=O)C(C)CC)[C@@H]([C@@H](OC(C)=O)[C@H]12)C3(C)C", "note": "(some centres not stated)", "Potency": "1.53 µM (active)"}, {"compound": "O=C(NCCN1CCOCC1)c1cc2c(Oc3ccc(NC(=O)C4(C(=O)Nc5ccc(F)cc5)CC4)cc3)ccnc2[nH]1", "Potency": "0.0259 µM (active)"}, {"compound": "CC1=C2[C@@H]([C@H](C)CC[C@H]2/C=C(\\C)C(=O)O)[C@H](O)C1", "Potency": "inactive"}, {"compound": "C=C(C)C1CCC(C)C12CC(O)C1(C)OC1C2OC(=O)C(N)CCC(=O)O", "note": "(configuration not stated)", "Potency": "inactive"}, {"compound": "C[C@@H]1C[C@H]2O[C@@H]2/C=C\\C=C\\C(=O)Cc2c(Cl)c(O)cc(O)c2C(=O)O1", "viability (% of control)": "9.93% [at 9.25 µM]", "Potency": "0.0321 µM (active)"}, {"compound": "C[C@H]1C[C@H]2[C@@H]3CCC4=CC(=O)C=C[C@]4(C)[C@@]3(F)[C@@H](O)C[C@]2(C)[C@@]1(O)C(=O)COP(=O)(O)O", "Potency": "inactive"}, {"compound": "CCC(=O)O[C@H]1C(C)(C)[C@H]([C@@H](O)C(=O)OC)[C@]2(C)C(=O)[C@@]1(O)[C@H]1O[C@]13C1CC(=O)O[C@@H](c4ccoc4)[C@]1(C)CCC32", "note": "(some centres not stated)", "Potency": "inactive"}, {"compound": "CC(=O)OC1CC(C)(C(=O)O)CC2C3=CC(=O)C4C5(C)CCC(OC6OC(C(=O)O)C(O)C(O)C6OC6OC(C(=O)O)C(O)C(O)C6O)C(C)(C)C5CCC4(C)C3(C)CCC12C", "note": "(configuration not stated)", "viability (% of control)": "70.5% [at 9.25 µM]"}, {"compound": "CC(=O)OCC1=C[C@H](O)[C@@H]2C(C(=O)O)=CO[C@@H](O[C@@H]3O[C@H](CO)[C@@H](O)[C@H](O)[C@H]3O)[C@H]12", "Potency": "inactive"}, {"compound": "CC(=O)OC[C@@]12[C@@H](OC(C)=O)C[C@@H](C)[C@](C)([C@@H]3C[C@H]4C=CO[C@H]4O3)[C@H]1CCC[C@]21CO1", "Potency": "inactive"}, {"compound": "CC1(C)CC[C@]2(C(=O)O[C@@H]3O[C@H](CO[C@@H]4O[C@H](CO)[C@@H](O)[C@H](O)[C@H]4O[C@@H]4O[C@H](CO)[C@@H](O)[C@H](O)[C@H]4O)[C@@H](O)[C@H](O[C@@H]4O[C@H](CO)[C@@H](O)[C@H](O)[C@H]4O)[C@H]3O)CC[C@]3(C)C(=CCC4[C@@]5(C)CC[C@@H](O)[C@@](C)(C(=O)O[C@@H]6O[C@H](CO)[C@@H](O)[C@H](O)[C@H]6O)C5CC[C@]43C)[C@@H]2C1", "note": "(some centres not stated)", "viability (% of control)": "73.4% [at 9.25 µM]"}, {"compound": "Cc1nc2ccccc2c(-c2ccc3c4c(ccnc24)CCO3)c1[C@H](OC(C)(C)C)C(=O)O", "Potency": "inactive"}, {"compound": "C=C1C(=O)OC2CC(C)=C(C(C)CCCO)C(O)C12", "note": "(configuration not stated)", "Potency": "inactive"}, {"compound": "CC1C/C=C/C=C\\CCCCC(O)C/C=C/C(=O)O1", "note": "(configuration not stated)", "Potency": "inactive"}, {"compound": "COc1cc2c(cc1O)[C@H](c1ccc(O[C@@H]3O[C@H](CO)[C@@H](O)[C@H](O)[C@H]3O)c(OC)c1)[C@@H](CO)[C@](O)(CO)C2", "Potency": "inactive"}, {"compound": "CC[C@H]1CN(c2nc(N)c(C(N)=O)nc2Cl)CCN1C1CCN(Cc2ccc(Cl)cc2)CC1", "Potency": "inactive"}, {"compound": "OC[C@@]1(O)CO[C@@H](OC[C@H]2O[C@@H](Oc3c[nH]c4ccccc34)[C@H](O)[C@@H](O)[C@@H]2O)[C@@H]1O", "Potency": "inactive"}, {"compound": "C=C1C(OC(C)=O)CCC2(C)CCC(C(C)(C)O)CC12", "note": "(configuration not stated)", "Potency": "inactive"}, {"compound": "c1ccc2c(Nc3nnc(-c4ccncc4)s3)cccc2c1", "Potency": "inactive"}, {"compound": "COC(=O)C1C(c2ccc(O)cc2)C(C(=O)O)C1c1ccc(O)cc1", "note": "(configuration not stated)", "Potency": "inactive"}, {"compound": "C/C1=C\\CC[C@]2(C)O[C@H]2C(=O)c2c(C)coc2C1", "Potency": "inactive"}, {"compound": "COCCN(C)Cc1ccc2nc3sc(C(=O)N(C)C4CCCCC4)cn3c2c1", "Potency": "inactive"}, {"compound": "COc1ccc(/C=C/C(=O)O[C@@H]2[C@@H](OC(C)=O)[C@@H](OC(C)=O)[C@H](O[C@H]3[C@@H]4C=CO[C@@H](O[C@@H]5O[C@H](CO)[C@@H](O)[C@H](O)[C@H]5O)[C@@H]4[C@@]4(CO)O[C@@H]34)O[C@H]2C)cc1O", "Potency": "inactive"}, {"compound": "CC1C2=CC(=O)OC2(O)CC2C1C(O)CC1C(C)(CO)CCCC21C", "note": "(configuration not stated)", "Potency": "inactive"}, {"compound": "C[C@@H](CC[C@@H]1[C@@]2(C)CCCC(C)(C)C2CC[C@@]1(C)O)CC(=O)O", "note": "(some centres not stated)", "Potency": "inactive"}, {"compound": "COc1ccc(C2(O)c3ccccc3NC(=O)C2O)cc1", "note": "(configuration not stated)", "Potency": "inactive"}, {"compound": "CCN(CC)CC1CCN(c2ncc3ncnc(Nc4ccc(F)c(Cl)c4)c3n2)CC1", "Potency": "2.91 µM (active)"}, {"compound": "CC1(C)CCC[C@@]2(C)[C@H]1[C@H](O)C=C1COC(=O)[C@@]12O", "Potency": "inactive"}, {"compound": "O=c1c2ccccc2nc2n1CCC2O", "note": "(configuration not stated)", "Potency": "inactive"}, {"compound": "CC(O)C1CCC2C3CCC4CC(OC5OC(C(=O)O)C(O)C(O)C5O)CCC4(C)C3CCC12C", "note": "(configuration not stated)", "Potency": "inactive"}, {"compound": "CC1(C)CCCC2(C)C1C(OC(=O)/C=C/C=C/C=O)C=C1COC(=O)C12O", "note": "(configuration not stated)", "Potency": "5.02 µM (active)"}, {"compound": "CC(=O)N1CCN([C@H]2CCN(C(=O)N(C)[C@H](C)c3cc(C(F)(F)F)cc(C(F)(F)F)c3)[C@@H](c3ccc(F)cc3C)C2)CC1", "Potency": "14.6 µM (active)"}]}]}
